aSyn yeast inh: alpha-synuclein toxicity inhibition in yeast; Potency, µM (top dose mostly 46.1 µM), for inactives: at the highest dose growth rescue (activation), most hits filed as activators; AID 652106; Yeast expressing alpha-synuclein, growth rescue, BacTiter-Glo, 24 h; hit rate 0.14% among 370,000; further: potency means the concentration at half of the fitted maximal effect; % of control where 0% means no effect; nearly all actives have a fitted effect of over 65% in size
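Galactose-induced alpha-syn yeast (OD600=0.02, raffinose-pregrown) + pinned cpd, 24 hr, 30 deg C; growth by BacTiter-Glo luminescence. Growth restoration scores as activation.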
Abeta rescue: A-beta toxicity reversal in yeast; yeast expressing A-beta42, growth rescue, OD600, 48 h; response scale: 0% DMSO, 100% iron-clioquinol control; Potency, µM (highest dose often 46.1 µM), most hits filed as activators; hit rate 0.063% among 410,000; further: potency means the concentration at half of the fitted maximal effect; nearly all actives have a fitted effect of over 55% in size
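Growth rescue measured by 600 nm absorbance after 48 h yeast culture at 30 C with compound. Values normalized between DMSO and an equimolar ferric chloride plus clioquinol control.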
Akt phos inh: Akt phosphorylation inhibition; Neuro2A IGF-stimulated pAkt S473 HTRF, 20 min; hits give low values; activity change, % for hits at 50 µM; hit rate 0.32% among 360,000; in the data active means activity change below about -80%; inconclusive means mostly about -51% to -80%; further: on the % scale 0 is the no-effect control and ±100 the full control effect
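Single-point screen (50 µM final compound) in Neuro2A cells stimulated 20 min with 6 nM IGF at 37 deg C. After lysis, Ser473-phosphorylated Akt read by HTRF (ex 330 nm, em 615/665 nm) as the 665/615 ratio.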
TDP-43 yeast inh: rescues yeast growth from TDP-43 toxicity. TDP-43 expressing yeast growth rescue, BacTiter-Glo, 24 h. Potency, µM (highest dose often 46.1 µM), inactives show top-dose growth rescue (activation), actives largely listed as activators. hit rate 1.8% among 410,000. AID 652104; further: potency means the concentration at half of the fitted maximal effect; % of control where 0% means no effect; nearly all actives have a fitted effect of over 50% in size
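Yeast expressing TDP-43 (pregrown in raffinose, seeded at OD600=0.02 in galactose medium) exposed to compounds 24 hr at 30 deg C. Growth read by BacTiter-Glo luminescence; rescue of toxicity appears as increased signal.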
FUS yeast rescue: suppressors of FUS proteinopathy in yeast | hit rate 0.24% among 390,000 | Potency, µM (series often up to 76.6 µM), most hits filed as activators | AID 1347120 | S. cerevisiae FUS-expressing, growth rescue, OD600, 24 h;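 further: potency means the concentration at half of the fitted maximal effect; plate controls were DMSO vehicle for no effect and reference control for full effect; nearly all actives have a fitted effect of over 55% in size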
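Absorbance at 600 nm, taken 24hr after compound addition, measured rescue of FUS-yeast growth at 30C. Induction used 2% galactose with seeding at OD 0.005. Controls: CP55940 from 92uM final, DMSO only.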
* marks the source's active call; other numbers are inactive results; i = inactive; ? = inconclusive; · = no result shown; [ ] = dose if it differs, or a comment. The list is not random: actives were taken first. Their share in the collection is about 2.3%. Unless noted, the call rests on the fitted dose curve; in most records, active means well fitted curve in the direction sought with a large enough effect; inconclusive means small, poorly fitted or top-dose-only effect, or another doubt; inactive means no such curve, though single readings can be large; an effect the other way counts as inactive or inconclusive.

SMILES	aSyn yeast inh	Abeta rescue	Akt phos inh	TDP-43 yeast inh	FUS yeast rescue
COC(=O)N1C(=O)[C@](c2ccccc2)(C2CCCC2)N1C(=O)OC	2%	i	i	14µM*	i
C=CCN1C(=O)/C(=C/c2ccc(OCC(=O)O)cc2)S/C1=N/c1nccs1	3%	i	i	22%	i
Cc1ccc(-n2c3nc(=O)n(C)c(=O)c-3cc3c(Cl)cccc32)c(C)c1	·	i	·	6%	i
O=C(Nc1ccc(F)c(Cl)c1)C1CCCCC1	-3%	i	i	18µM*	i
Cc1ccc2nc3ccc(N4CCCCCCC4)nn3c(=O)c2c1	-10%	i	i	22µM*	i
CCN1C=C(Cc2ccc(OC)cc2)C2=C(C1)C(c1ccc(OC)cc1)C(C#N)=C(N)O2 (configuration not stated)	2%	i	i	-5%	35µM*
Cc1ccc(C)c(N2CCN(C(=O)c3cc4ccc5cccnc5c4[nH]3)CC2)c1	·	i	·	13µM*	?
COCCn1c(=N)c(C(=O)NC(C)c2ccccc2)cc2c(=O)n3cc(C)ccc3nc21 (configuration not stated)	·	i	·	3%	i
Cc1nc(NC(=O)c2ccco2)sc1-c1csc(Nc2ccc(Cl)cc2)n1	-6%	i	i	?	22µM*
CN(Cc1ccco1)S(=O)(=O)c1ccc(CN2C(=O)c3cccnc3C2=O)s1	?	i	i	18µM*	i
COc1ccc(-c2nn(-c3cccc(F)c3)c3c2cnc2cc(OC)c(OC)cc23)cc1	·	i	·	23%	i
Cc1ccc(-c2noc(CNC(=O)c3ccccc3)n2)cc1	·	i	·	-1%	i
CCN1CCN(C(=S)NCC2CCCO2)CC1 (configuration not stated)	-13%	i	i	-15%	i
COc1ccc(-c2ccc(CN3C(C(C)C)C(=O)N(Cc4cn(CCC5OCCO5)nn4)CCS3(=O)=O)cc2)cc1OC (configuration not stated)	-1%	i	i	0%	?
c1ccc(OCCNc2ccn3nc(-c4ccco4)cc3n2)cc1	-9%	i	i	16µM*	i
Oc1ccccc1N1CCN(c2ncnc3scc(-c4ccc(F)cc4)c23)CC1	16%	i	i	22µM*	?
COc1ccc(-c2cccc(NS(=O)(=O)c3cccs3)c2)nn1	·	i	·	22%	i
CCCCn1nnc(NC(=S)NC(=O)c2cccs2)n1	-15%	i	i	35µM*	·
CCC1S/C(=C(\C#N)C(=O)NCc2ccco2)N(c2ccc(F)cc2)C1=O (configuration not stated)	-2%	i	i	0%	i
O=C(NCCOc1ccccc1Cl)C(=O)c1c[nH]c2ccccc12	1%	i	i	11µM*	i
COC(=O)c1ccc2nc(-c3ccc(OC)c(OC)c3)c(Cc3cccc(F)c3)n2c1	24%	i	i	35µM*	i
COCC(C)NC(=O)C1CC(c2cccc(Br)c2)=NO1 (configuration not stated)	-1%	i	-111%*	-10%	?
C=CCc1cccc2cc(-c3nc4ccc(C(=O)O)cc4[nH]3)c(=O)oc12	·	i	·	1%	i
COc1ccc(C(O)c2nc(-c3ccc4ccccc4c3)cs2)cc1 (configuration not stated)	3.5µM*	i	i	3%	i
Cc1ccc2ccc(C(Nc3ccccc3)c3ccccc3)c(O)c2n1 (configuration not stated)	?	?	i	?	i
SMILES	aSyn yeast inh	Abeta rescue	Akt phos inh	TDP-43 yeast inh	FUS yeast rescue
Nc1c(C(=O)N/N=C/c2ccc([N+](=O)[O-])cc2)cnn1-c1ccccc1	-3%	i	i	-26%	i
Fc1ccc(CNC(=S)NCc2ccccc2)cc1	-5%	?	i	?	i
O=C(Nc1nc2c(s1)CCc1ccccc1-2)c1ccco1	-10%	i	i	13µM*	i
Cc1c(Cl)ccc2sc(N3CCN(C(=O)C(C)C)CC3)nc12	·	i	·	22µM*	i
CC(C)Cn1cc(NC(=O)NCc2cccc(Cl)c2)c2ccccc2c1=O	20%	i	·	24%	i
Cc1cccc(N(C)c2nc3ccc(C)cc3n3nnnc23)c1	·	i	·	6%	i
O=C1c2ccccc2C(c2nnnn2Cc2ccccc2)N1CCOc1ccccc1 (configuration not stated)	25µM*	i	i	11µM*	i
Cc1ccc(CN2C(=O)[C@@H]3Cc4c([nH]c5ccccc45)C(C)(C)N3C2=O)cc1	·	?	·	·	i
COc1ccc(CNC(=O)Cn2c(=O)c3cccn3c3cccnc32)cc1	·	i	·	7%	i
COc1cc(C2Oc3ccccc3C=C2[N+](=O)[O-])cc(OC)c1OC (configuration not stated)	?	i	i	5µM*	i
COc1ccc(CNC(=O)c2cnn(-c3ccc(OC)cc3)c2C2CCN(C(=O)OC(C)(C)C)CC2)cc1	·	i	·	-3%	?
COc1ccc(C2Nc3ccccc3C(=O)N2c2cccc3ccccc23)cc1COc1c(C)cccc1C (configuration not stated)	4%	·	·	·	·
COc1ccc([C@H]2CC(=O)C=C(c3ccccc3-c3ccccc3)C2)cc1	2%	i	i	27%	i
O=C(NNc1ccc(F)cc1F)c1cccs1	5%	·	·	·	·
COc1ccc(Cl)c2sc(N3CCN(C(=O)c4ccco4)CC3)nc12	17%	i	i	18µM*	i
CN1/C(=C/C(=O)CSc2ccccc2C(=O)O)C(C)(C)c2ccccc21	9%	?	i	20µM*	i
CCCN(CCC)C(=S)NC(=O)c1ccc(-c2ccccc2)cc1	-12%	i	i	14µM*	i
O=C(c1ccc(Nc2nc3ccccc3n3nnnc23)cc1)N1CCN(c2ccc(F)cc2)CC1	·	?	·	10µM*	i
Cc1ccc(CCNc2ncnc3onc(-c4ccc(Cl)cc4)c23)cc1	·	i	·	21%	i
Cc1c(-c2ccc(F)cc2)nc(N)c(C#N)c1-c1cccs1	1%	i	i	?	i
CCCCCC(=O)NC(=S)Nc1cccc(C(C)=O)c1	4%	8.9µM*	i	-14%[0.397 µM]	i
O=C(Oc1ccc(/C=N/O)cc1)c1ccccc1	-4%	i	i	11µM*	i
CN(C)c1cccc(NC(=O)C2Cc3c(-c4ccccc4Oc4ccccc4)ccnc3O2)c1 (configuration not stated)	-1%	i	i	22%	25µM*
O=C(COCc1cc(-c2cccs2)on1)Nc1cc(Cl)ccc1O	·	i	·	6%	i
CSc1ccccc1NC(=O)COc1ccc(Cl)cc1C	-13%	i	i	16µM*	·
Cn1c(=O)c2c(-c3ccccc3)n3c(c2n(C)c1=O)C(c1ccc([N+](=O)[O-])cc1)Nc1ccccc1-3 (configuration not stated)	·	i	·	1%	i
